Only some compounds are listed: those with a hit (about 9.9% of all), similar ones and a draw of the others.
KDM4E inh = JMJD2E (human) inhibition | B2RXH2 | JMJD2E catalytic domain, FDH-coupled NADH fluorescence (FDH is formaldehyde dehydrogenase) | Potency, µM (titrated, usually from 57.1 µM), for the others: at the top dose activity change, negative = inhibition, hits mostly inhibitors | 1.6% of 230,000 active | AID 2147;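 note: 0% = wells with enzyme and -100% = buffer wells without enzyme; nearly all actives have a fitted effect of over 50% in size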
ALDH1A1 block = ALDH1A1 (human) enzyme inhibition; Purified ALDH1A1, NADH fluorescence, propionaldehyde substrate; AID 1030; Potency, µM (series often up to 75.3 µM), without a hit: top-dose activity, negative = inhibition, usual class: inhibitors; P00352; 7.3% of 220,000 active;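 note: plate controls were no enzyme wells and a reference inhibitor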
Target sequence (P00352 whole entry, looked up): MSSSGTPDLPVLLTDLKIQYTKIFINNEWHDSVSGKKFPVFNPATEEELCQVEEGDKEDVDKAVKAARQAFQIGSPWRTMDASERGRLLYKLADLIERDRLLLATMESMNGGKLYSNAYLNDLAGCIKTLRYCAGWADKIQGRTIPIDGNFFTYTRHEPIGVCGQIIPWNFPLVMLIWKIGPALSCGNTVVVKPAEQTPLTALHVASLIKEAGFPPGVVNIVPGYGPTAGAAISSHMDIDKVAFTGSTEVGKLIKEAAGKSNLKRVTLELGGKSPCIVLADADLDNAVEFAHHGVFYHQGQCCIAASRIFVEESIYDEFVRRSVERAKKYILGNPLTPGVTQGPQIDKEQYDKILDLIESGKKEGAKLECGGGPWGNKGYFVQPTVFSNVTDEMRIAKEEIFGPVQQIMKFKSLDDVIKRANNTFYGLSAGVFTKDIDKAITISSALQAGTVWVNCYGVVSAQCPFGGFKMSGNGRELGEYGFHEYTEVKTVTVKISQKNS
Tau fibril FP = blocks human tau fibril formation measured by polarization; P10636; K18 P301L tau heparin fibrillization, Alexa594 FP, 6 h; Potency, µM (series often up to 57.7 µM), without a hit: top-dose activity, negative = inhibition, usual class: inhibitors; 0.39% of 280,000 active; AID 1468; active = well fitted curve in the direction sought with a large enough effect; inconclusive = small, poorly fitted or top-dose-only effect, or another doubt; inactive = no such curve, though single readings can be large; an effect the other way counts as inactive or inconclusive; note: nearly all actives have a fitted effect of over 55% in size
Target sequence (P10636 561-689 P618L limits assumed): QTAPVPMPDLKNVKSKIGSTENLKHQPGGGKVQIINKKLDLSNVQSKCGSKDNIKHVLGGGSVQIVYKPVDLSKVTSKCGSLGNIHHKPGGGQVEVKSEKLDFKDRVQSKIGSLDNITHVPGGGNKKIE
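FP of Alexa 594-tau after heparin (20 uM) induction. Substrate: human K18 P301L, 15 uM unlabeled, 0.24 uM labeled. Buffer 100 mM sodium acetate pH 7. 6 hr, 37 C.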
Tau fibril ThT = blocks human tau fibril formation measured by thioflavin T | P10636 | recombinant tau K18 P301L, heparin-induced fibrillization, ThT fluorescence | Potency, µM (series often up to 57.4 µM), for inactives: at the top dose activity, negative = inhibition, actives largely listed as inhibitors | 2.1% of 270,000 active | AID 1460; active = well fitted curve in the direction sought with a large enough effect; inconclusive = small, poorly fitted or top-dose-only effect, or another doubt; inactive = no such curve, though single readings can be large; an effect the other way counts as inactive or inconclusive; note: nearly all actives have a fitted effect of over 55% in size
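Aggregation was driven by heparin (20 uM final) acting on recombinant tau […] bearing P301L in 100 mM sodium acetate pH 7; fibrils were detected with Thioflavin T.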
Tau fluor cs = counter-screen for tau fibril formation inhibitors. tau K18 P301L Alexa594 fluorescence, heparin fibrillization. Potency, µM (doses to about 57.7 µM), for the others: at the top dose activity change, negative = decrease. 0.93% of 280,000 active. AID 1463; active = well fitted curve in the direction sought with a large enough effect; inconclusive = small, poorly fitted or top-dose-only effect, or another doubt; inactive = no such curve, though single readings can be large; an effect the other way counts as inactive or inconclusive; note: nearly all actives have a fitted effect of over 55% in size
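Human tau K18 P301L (15 uM unlabeled, 0.24 uM Alexa 594-labeled) in 100 mM sodium acetate pH 7 with 20 uM heparin, 6 hr at 37 C. ThT 30 uM added, 1 hr ambient; Alexa 594 FP and total fluorescence read at 555/632 nm.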
HPGD inh = blocks human HPGD enzyme activity; P15428; purified HPGD, NADH fluorescence kinetic, PGE2 substrate; Potency, µM, inactives show top-dose activity change, negative = inhibition, hits mostly inhibitors; 4.3% of 150,000 active; AID 894
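NADH formation kinetics: reaction with 30 uM PGE2 and 1 mM NAD+ (final), 20 nM enzyme, Tris-HCl pH 8 with Tween 20, after 15 min compound preincubation at room temperature. Fluorescence change, last versus first of five reads.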
An asterisk follows results filed as active; ? = inconclusive; / = no result shown; [ ] = dose if it differs, or a comment. Unless noted, calls come from the whole dose curve; as a rule, active = well fitted inhibition curve with a large enough effect (not every such curve was filed as active); inconclusive = small, poorly fitted or top-dose-only effect, or another doubt; inactive = no such curve, though single readings can be large or run the other way. Unless noted, % is set by controls: 0 for no effect and ±100 for the full control effect; potency is the fitted concentration of half-maximal effect.

SMILES | KDM4E inh | ALDH1A1 block | Tau fibril FP | Tau fibril ThT | Tau fluor cs | HPGD inh
O=C(c1ccccc1)N(Cc1nc2ccccc2c(=O)[nH]1)C1CCCCC1 | -17% | 3.5µM* | 3% | -10% | -13% | /
COc1ccc2[nH]c3c(c2c1)CCn1c-3nc2sc(C(=O)Nc3ccccc3)c(C)c2c1=O | 14% | 12% | 3% | ? | -5% | -22%
Cc1cccc(C)c1OCc1cc(=O)n2c(-c3ccccc3)csc2n1 | / | / | 3% | -2% | -15% | /
CCNC(=S)Nc1ccc(Cl)c(C(F)(F)F)c1 | 0% | 0% | -13% | 17% | -8% | -3%
CCc1ccc(CNCc2c(C(=O)O)c(C)n(Cc3c(F)cccc3Cl)c2C)cc1 | / | / | -2% | -10% | 1% | /
C[C@@]12CC[C@@H]3[C@@H](CC[C@H]4C[C@@H](O)CC[C@]43C)[C@H]1CC[C@@H]2c1cc(C(F)(F)F)n[nH]1 | / | 3%[13.5 µM] | / | / | / | -2%
Oc1ccc(/C=N/N2CCN(C3c4ccccc4-c4ccccc43)CC2)cc1 | 11% | -4% | -9% | -7% | ? | /
Cc1nc2ncccn2c1-c1csc(Nc2ccc(O)cc2)n1 | ? | -7% | 7% | 10µM* | ? | /
COc1ccccc1Nc1nc(Cl)nc(Nc2ccccc2OC)n1 | ? | ? | ? | -1% | -23% | /
COc1ccc(C(=O)/C=C/c2ccccc2F)c(OC(=O)c2ccc([N+](=O)[O-])cc2)c1 | 4% | ? | 11% | ? | ? | -12%
COc1ccc(-n2c(=O)c3ccc(C(=O)NCc4ccc(C)cc4)cc3n(CC(=O)Nc3cccc(F)c3)c2=O)cc1 | / | / | ? | 14% | -13% | /
Cc1nc2ccccn2c1C(=O)CSc1ccccc1 | 4% | -14% | 5% | -8% | -11% | /
CCC(C)c1ccccc1NC(=O)COC(=O)c1ccc(C)c(NC(=O)c2ccco2)c1 (centres undefined) | -4% | 40µM* | -7% | 13% | 1% | ?
COc1ccc(C)cc1NC(=O)c1ccccc1NS(=O)(=O)c1ccc(Cl)s1 | -3% | 4% | 16% | ? | -19% | /
COc1ccc2[nH]cc(CCNC(=O)Nc3ccccc3C)c2c1 | / | / | 12% | -9% | -12% | /
COc1ccc(-n2c(O)cnc2Nc2nc(C)cc(C)n2)cc1OC | -12% | ? | -3% | -1% | -7% | -23%
CNC(=S)N(CCc1c(C)[nH]c2ccc(C)cc12)Cc1ccco1 | 4% | 1% | ? | ? | ? | -10%
COc1ccc(NN=Nc2nc3c([nH]2)c(=O)n(C)c(=O)n3C)cc1 | ? | 8.9µM* | ? | 25µM* | ? | /
O=C(O)CCCNC(=O)CCCn1nnc2ccccc2c1=O | 3% | / | 6% | -1% | -3% | /
CC1CCCCN1C(=O)CSc1nnc(-c2c[nH]c3ccccc23)o1 (centres undefined) | -4% | 25µM* | -2% | -5% | -24% | -18%
Cc1cccc(N(C)C(=O)CN(C)S(=O)(=O)c2ccc3[nH]c4c(c3c2)CCCC4)c1 | / | / | 12% | -12% | ? | /
CN(C(=O)c1cc2sccc2n1C)C1CCCCC1 | 5% | ? | 5% | -8% | -8% | 18µM*
CCCCNC(=O)c1ccccc1C(=O)NCCCC | 1% | 13% | -2% | -5% | -7% | -1%
COc1ccc2[nH]cc(CCNc3ncnc4ccc(-c5ccccc5C#N)cc34)c2c1 | -28% | 3% | 14% | ? | 14µM*[quencher] | -23%
COc1cccc(C2Nc3c(F)cc(Br)cc3C3C=CCC32)c1OC (centres undefined) | 1% | 6% | -8% | -17% | -28% | -12%
SMILES | KDM4E inh | ALDH1A1 block | Tau fibril FP | Tau fibril ThT | Tau fluor cs | HPGD inh
CCOc1ccc(C2CC(=O)c3c([nH]c(C(=O)OCCOc4ccccc4)c3C)C2)cc1 (centres undefined) | / | / | -9% | -13% | -11% | /
O=C1c2ccccc2C(=O)N1Cc1ccco1 | 4% | -16% | -4% | 8% | 1% | -6%
O=C(NC1CCCCCC1)c1c(O)c2ccccc2[nH]c1=O | -8% | -10% | -2% | -8% | -10% | -12%
CC(C)CCn1c(SCC(=O)c2ccccc2)nc2c1c(=O)[nH]c(=O)n2C | -6% | 18µM* | -5% | 4% | 4% | -5%
CCN(CC)C(=O)C1CCN(c2ncnc3c2cnn3-c2ccc(C)cc2C)CC1 | -9% | 10µM* | 8% | -10% | -8% | 22µM*
CCC(Sc1nc2cc3c(cc2c(=O)n1Cc1ccco1)OCO3)C(=O)Nc1cccc(OC)c1 (centres undefined) | -3% | ? | -9% | -9% | -23% | -11%
CC1=C(c2ccc(C)cc2)S(=O)(=O)N=C1N1CCN(c2ccccc2)CC1 | / | / | 1% | -15% | -10% | /
CSc1cccc(NC(=O)Cn2cccc2)c1 | -3% | 0.63µM* | -1% | -3% | 0% | 14µM*
O=C(NCc1ccco1)c1ccc2c(c1)C(=O)c1ccccc1-2 | 0% | 28µM* | ? | 13µM* | -29% | 16µM*
COc1ccc(NC(=O)CSc2nc(-c3cccc(C)c3)[nH]c2-c2ccccc2)cc1OC | / | / | 14% | ? | 8.9µM*[quencher] | /
CCCCc1nc2c(c3c1C[C@H](C)OC3)CN(C(=O)COC)CC2 | 5%[11.4 µM] | 4%[13.5 µM] | -2%[11.6 µM] | 4%[11.5 µM] | 0%[11.6 µM] | -10%
Cc1ccc(Cn2cnc3c(oc4ccccc43)c2=O)cc1 | / | / | -5% | -9% | -13% | /
Cc1onc(-c2ccccc2Cl)c1C(=O)N1CCN(c2nc3ccccc3s2)CC1 | 0% | 14µM* | 2% | -4% | -9% | -16%
Cc1cc(C)n(-c2nc(C)c(C)c(=O)n2CC(=O)Nc2cccc([N+](=O)[O-])c2)n1 | / | / | -17% | -8% | -27% | /
Cc1cccc(-n2nnnc2SCC(=O)NCCN2C(=O)CSC2=O)c1 | -5% | 20µM* | -1% | -5% | -8% | -4%
CCOc1cc(C2NC(=O)c3c(sc4c3CCN(C)C4)N2)ccc1OC(=O)c1ccc(Br)cc1 (centres undefined) | / | / | -9% | ? | -9% | /
CN1C(=O)/C(=C/c2ccccc2OCc2ccc(C(=O)O)cc2)NC1=S | ? | 3% | 1% | -14% | 2% | /
COc1ccc(N2C(=O)CSC23C(=O)N2CCCc4cccc3c42)cc1 (centres undefined) | -4% | 11µM* | 5% | -3% | 4% | -7%
CC1CCCC(NC(=O)CCC(=O)c2ccc(F)cc2)C1C (centres undefined) | -4% | 16µM* | 0% | -4% | 1% | /
C=CCN1C(=O)C(Cc2ccc(OCC)cc2)S/C1=N\N=C\c1cccs1 (centres undefined) | 0% | 4.5µM* | -6% | -19% | -26% | -13%

High-throughput results from PubChem.
